Screens as filed in PubChem.
In the library only some 12% were active in any assay of this set; here they are far more common.
PI5P4Ka inh: blocks human PI5P4K alpha kinase activity; AID 652105; PI5P4Kalpha enzyme, ADP-Glo luminescence, 60 min; hits give low values; max response, %; actives 1.2% (n = 330,000); active means max response of -50% or lower; inconclusive means between -30% and -50%; inactive means -30% or higher; further: value at the top dose of about 77 µM
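Enzyme plus substrate dispensed, test compounds pinned in, then ATP (5 microM final) added. After 60 min at RT, ADP-Glo reagent 1 for 45 min and reagent 2 for 30 min preceded luminescence imaging.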
PLK1 PBD block: inhibitors of human PLK1 polo-box domain binding; P53350; Plk1 PBD binding of FITC phosphopeptide, fluorescence polarization; Potency, µM, most hits filed as inhibitors; actives 2.8% (n = 360,000); AID 720504; further: series mostly up to about 57 µM; nearly all actives have a fitted effect of over 65% in size
Target sequence (P53350 whole entry, looked up, the tested form may be a part): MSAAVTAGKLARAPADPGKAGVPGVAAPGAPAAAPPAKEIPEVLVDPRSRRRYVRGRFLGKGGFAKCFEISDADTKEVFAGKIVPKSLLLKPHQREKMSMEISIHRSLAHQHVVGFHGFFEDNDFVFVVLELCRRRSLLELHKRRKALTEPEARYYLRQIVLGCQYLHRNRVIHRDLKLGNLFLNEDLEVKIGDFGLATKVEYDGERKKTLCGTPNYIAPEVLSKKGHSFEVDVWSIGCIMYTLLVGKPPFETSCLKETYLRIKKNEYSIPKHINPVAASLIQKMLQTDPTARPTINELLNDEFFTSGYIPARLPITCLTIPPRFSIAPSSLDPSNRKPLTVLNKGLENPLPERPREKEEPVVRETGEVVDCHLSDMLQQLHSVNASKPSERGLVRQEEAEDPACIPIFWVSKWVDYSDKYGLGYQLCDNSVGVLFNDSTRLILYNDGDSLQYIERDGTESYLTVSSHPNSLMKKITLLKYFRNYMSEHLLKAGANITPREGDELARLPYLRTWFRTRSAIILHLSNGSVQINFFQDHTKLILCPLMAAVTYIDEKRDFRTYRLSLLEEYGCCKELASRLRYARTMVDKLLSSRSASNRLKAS
JMJD2A Tudor inh: JMJD2A Tudor domain (human) inhibition; AID 504339; actives 4.4% (n = 390,000); O75164; AlphaScreen JMJD2A-Tudor / H3K4me3 peptide binding; Potency, µM (highest dose often 114 µM), usual class: inhibitors; further: nearly all actives have a fitted effect of over 50% in size
HP1b chromo inh: blocks HP1-beta chromodomain binding to methylated histone tails. AlphaScreen HP1-beta / biotin-H3K9me3 peptide binding. Potency, µM (doses to about 114 µM), most hits filed as inhibitors. actives 0.56% (n = 390,000). AID 540317; further: nearly all actives have a fitted effect of over 70% in size
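Compound inhibition of the preformed complex between 50 nM HP1-beta and 50 nM biotinylated H3K9me3 peptide was read by AlphaScreen. Buffer was PBS pH 7.4 with 0.01% Tween-20. Incubations ran 30 min at room temperature, with 10 ug/mL donor/acceptor beads.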
G9a block: inhibitors of human histone lysine methyltransferase G9a; Q96KQ7; G9a H3K9 monomethylation, AlphaScreen, 2 h; Potency, µM (top dose mostly 102 µM), actives largely listed as inhibitors; actives 8.8% (n = 350,000); further: nearly all actives have a fitted effect of over 75% in size
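Chemiluminescent proximity detection of H3K9 monomethylation, read after 10 min bead incubation in the dark. Reaction: 20 nM G9a, 500 nM biotin-H3K9 peptide, 20 uM SAM cofactor, 2 h, room temperature, following 15 min enzyme-compound preincubation.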
BAZ2B inh: blocks human BAZ2B. Q9UIF8. AlphaScreen BAZ2B-H3K14Ac peptide displacement. Potency, µM (doses to about 114 µM), most hits filed as inhibitors. actives 4.4% (n = 360,000). AID 504333; further: nearly all actives have a fitted effect of over 60% in size
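In this displacement format the biotinylated H3(5-23) peptide acetylated at Lys14 serves as ligand at 50 nM, with BAZ2B at 50 nM in PBS pH 7.4 containing 0.01% Tween-20. Donor and acceptor beads are 10 ug/mL final.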
Each line names hits and unclear results; the compound was inactive in the other large screens. Unless noted, the call rests on the fitted dose curve; in most records, active means well fitted curve in the direction sought with a large enough effect; inconclusive means small, poorly fitted or top-dose-only effect, or another doubt; inactive means no such curve, though single readings can be large; an effect the other way counts as inactive or inconclusive.

CCOC(=O)c1cccc(NC(=O)CN2C(=O)c3ccccc3Sc3ncccc32)c1	none (no result: PI5P4Ka inh, PLK1 PBD block)
NNC(=O)CCn1nnc2ccccc21	none (no result: G9a block)
O=C(O)CNC(=O)c1ccc(NC(=O)/C(=C/c2cccc([N+](=O)[O-])c2)NC(=O)c2ccco2)cc1	none
Cc1cc2c(NCCc3ccccc3)ncnc2s1	G9a block 50µM, BAZ2B inh inconclusive
CCOc1cccc(C2C(C(=O)c3ccco3)=C(O)C(=O)N2c2nnc(C)s2)c1 (stereo not drawn)	JMJD2A Tudor inh inconclusive, G9a block inconclusive, BAZ2B inh inconclusive
CCCCn1c(Cc2ccccc2)n[nH]c1=S	JMJD2A Tudor inh 4µM, HP1b chromo inh inconclusive, G9a block 13µM
COc1cccc(NC(=O)CN(C)C(=O)c2ccc3c(c2)CC(c2ccccc2)OC3=O)c1 (stereo not drawn)	JMJD2A Tudor inh 89.1µM, BAZ2B inh inconclusive
COc1cc(/C=C2\SC(N)=NC2=O)cc(Br)c1O	PI5P4Ka inh -71, BAZ2B inh inconclusive
FC(F)(F)c1ccccc1/C=N/N1CCN(Cc2ccccc2)CC1	JMJD2A Tudor inh 45µM, G9a block 7.1µM, BAZ2B inh 40µM
COc1ccc(OC)c(CN2CCN(c3ccc(S(=O)(=O)N4CCCC4)cn3)CC2)c1	none
CC(C)C(NC(=O)/C(=C/c1ccco1)NC(=O)c1ccc(Br)o1)C(=O)O (stereo not drawn)	JMJD2A Tudor inh inconclusive, G9a block 22µM, BAZ2B inh inconclusive
Cc1cc(C)c2c(CC(=O)Nc3nnc(C(C)C)s3)coc2c1	none (no result: PI5P4Ka inh, PLK1 PBD block)
O=S(=O)(Nc1nc2ccccc2nc1Cl)c1ccccc1C(F)(F)F	G9a block 71µM
O=C1CC(Nc2ccccc2)C(=O)N1c1ccc(N2CCOCC2)cc1 (stereo not drawn)	none
COc1ccc(N2C(=O)c3ccccc3NC2(C)C)cc1	none
Cn1c(N)c(C(=O)CSc2nn(-c3ccccc3)c(=S)s2)c(=O)n(C)c1=O	G9a block 50µM
COc1cnn(-c2ccccc2)c(=O)c1SCc1ccc(Cl)cc1Cl	PLK1 PBD block inconclusive
CCCCC(c1nc2ccccc2[nH]1)n1c(=O)c(-c2ccccc2)nc2cc(C)c(C)cc21 (stereo not drawn)	none (no result: JMJD2A Tudor inh, HP1b chromo inh, G9a block, BAZ2B inh)
O=C(COC(=O)c1ccccc1Br)Nc1cc(S(=O)(=O)N2CCOCC2)ccc1N1CCCC1	G9a block 14.1µM, BAZ2B inh inconclusive
CCOc1ccc(NC(=O)CCS(=O)(=O)c2ccc3nc(C)sc3c2)cc1	none (no result: PI5P4Ka inh, PLK1 PBD block)
Cc1ccc2nc3ccc(N4CCCC4)nn3c(=O)c2c1	none
COc1ccc(NC(C)=O)cc1NC(C)C(=O)Nc1ccc(F)c(F)c1F (stereo not drawn)	G9a block 50µM
O=C(NC(=S)Nc1ccc(CN2CCOCC2)cc1)c1ccc2c(c1)OCCO2	JMJD2A Tudor inh inconclusive, HP1b chromo inh inconclusive, G9a block 45µM, BAZ2B inh inconclusive
O=C(O)COc1ccccc1/C=C1\SC(=S)N(/N=C/c2ccccc2O)C1=O	PLK1 PBD block 21µM, JMJD2A Tudor inh inconclusive, BAZ2B inh 56µM
Cc1ccc(NC(=O)Cn2c(=O)n(Cc3ccc4c(c3)OCO4)c(=O)c3oc4ccccc4c32)cc1C	BAZ2B inh inconclusive (no result: PI5P4Ka inh, PLK1 PBD block)
Cc1ccc(C)c(SCC(=O)Nc2cc(S(=O)(=O)N3CCOCC3)ccc2C)c1	PLK1 PBD block inconclusive, G9a block 14µM
CN(CC(=O)Nc1ccc(F)c(F)c1F)C(=O)CCN1C(=O)C2CC=CCC2C1=O (stereo not drawn)	none (no result: JMJD2A Tudor inh, HP1b chromo inh, G9a block, BAZ2B inh)
CCS(=O)(=O)c1ccc2oc(Nc3cc(C)cc(C)c3)nc2c1	none (no result: PI5P4Ka inh)
COc1cc(/C=N/n2c(C)n[nH]c2=S)ccc1OCc1ccc(F)cc1	JMJD2A Tudor inh 79.4µM, G9a block 1.26µM
CC1(C)CC(N2CCOCC2)=CC(=[N+]2CCOCC2)C1	JMJD2A Tudor inh inconclusive, HP1b chromo inh inconclusive, G9a block 40µM
COc1ccc(-n2c(Cc3cccn3C)nnc2SCC(=O)N2CCOCC2)cc1	G9a block 70.8µM
COc1ccc(NC(=O)C2CCCN2C(=O)Nc2ccc(OC)cc2)cc1 (stereo not drawn)	none
CC1=C(C(=O)OCc2ccccc2)C(c2ccccc2Cl)NC(=O)N1C (stereo not drawn)	none
CN(C)c1oc(COc2ccccc2F)nc1C#N	none
